Results: PubChem BioAssay AID434970 (Sanford-Burnham Center for Chemical Genomics, 2010)
Hit rate of the full screen: of about 11,000 compounds, about 310 (2.8%) were called active. Cut-off read from the data, not from the text of the source: active = activity change below about -85%; inactive = the rest. This excerpt belongs to a sample that is enriched for actives.

test system: intestinal alkaline phosphatase [Mus musculus]; test: activators of mouse IAP, confirmation, biochemical, luminescence, single concentration (AID 434970); conditions: purified mouse IAP, CDP-Star luminescence, 30 min, at 10 µM; activation factor: measured here: IAP activation factor, stronger effect = higher value; activity change, negative = activation: stronger effect = lower value

SMILES	activation factor	activity change, negative = activation
O=C(Nc1cccc(Cl)c1)Nc1ccc2c(c1)OCO2	2.46	-146% (active)
CSc1nccc(-c2nn(-c3ccc(C)cc3)ccc2=O)n1	1	-0.05% (inactive)
Cc1noc(C)c1COC(=O)C1COc2ccccc2O1 (centres undefined)	1.08	-8.15% (inactive)
CCCCNC(=S)Nc1ccc(Oc2ccccc2)cc1	1.71	-70.5% (inactive)
COc1cccc(NC(=O)NCCCSC2CCCCC2)c1	1.68	-67.6% (inactive)
Cc1oc(S(=O)(=O)N2CCCCC2)cc1NC(=O)Nc1ccc(Cl)cc1	1.42	-41.8% (inactive)
CCOC(=O)c1ccc(NC(=O)NC2CCN(CC(=O)NCc3ccc4c(c3)OCO4)CC2)cc1	1.61	-60.6% (inactive)
O=C(O)CCN1C(=O)NC2(CCCC2)C1=O	1.15	-15.3% (inactive)
COc1ccc(CN(CC(O)COCc2ccccc2)S(=O)(=O)c2ccccc2Br)cc1OC (centres undefined)	1.04	-3.55% (inactive)
CCOC(=O)N1CCN(S(=O)(=O)c2ccc3c(c2)SCC(=O)N3)CC1	1.06	-6.25% (inactive)
Cc1ccc(CNC(=O)Nc2ccc3c(c2)N(C)C(=O)CS3)cc1	1.78	-78% (inactive)
O=C(NCCc1ccc(F)cc1)N1CCOCC1	1.01	-0.6% (inactive)
O=C(Nc1ccccc1-c1ccccc1)NC1CC2CCCC(C1)N2Cc1ccc(F)cc1 (centres undefined)	3.7	-270% (active)
COc1cccc(NC(=S)NC2CC3CCCC(C2)N3CC(C)C)c1 (centres undefined)	1.72	-71.5% (inactive)
CC(C)CNC(=O)c1ccccc1NC(=O)Nc1ccccc1	0.949	5.15% (inactive)
Cc1cc(C)cc(C(=O)N(NC(=O)Nc2ccc(Cl)cc2)C(C)(C)C)c1	4.22	-322% (active)
CCOC(=O)C1=CNS(=O)(=O)NC1c1cccc(O)c1 (centres undefined)	1.05	-5.15% (inactive)
COC(=O)c1ccc(NC(=S)NC2CCc3ccccc32)cc1 (centres undefined)	1.51	-50.8% (inactive)
O=C(CSc1nnc(-c2ccco2)n1Cc1ccco1)NCc1ccccc1	1.11	-11.1% (inactive)
O=c1[nH]c2ccc(S(=O)(=O)Nc3ccc(-c4nnc5n4CCCCC5)cc3)cc2o1	0.87	13% (inactive)
COc1ccc(C(=O)O)cc1S(=O)(=O)Nc1cccc(C)c1	0.988	1.25% (inactive)
CCC(C(=O)NCCC(C)C)n1ccc2cc(S(=O)(=O)N3CCCCC3)ccc21 (centres undefined)	2.59	-159% (active)
Cc1ccc(NC(=O)C2CCN(S(=O)(=O)c3ccc(N4CCCC4=O)cc3)CC2)cc1Cl	1.79	-79.3% (inactive)

SMILES	activation factor	activity change, negative = activation
CCC(C)OC(=O)c1cc(C)nc2c(Br)cc(Br)cc12 (centres undefined)	1.02	-2% (inactive)
CCCN1C(=O)c2ccc(C(=O)NC3CCCCC3)cc2C1=O	1.07	-6.9% (inactive)
O=C(NCc1cccs1)C(NS(=O)(=O)c1cccc2nsnc12)c1ccccc1 (centres undefined)	0.974	2.65% (inactive)
COc1ccc(CNC(=O)NCc2ccc(OC)c(OC)c2)cc1OC	1.09	-9% (inactive)
O=C(c1ccco1)N1CCN(CC(O)Cn2c3ccccc3c3ccccc32)CC1 (centres undefined)	0.97	2.95% (inactive)
C#CCOCCOCCOCCNc1nc(N2CCN(C(=O)CCCCCCCCCCNC(=O)[C@H](CO)n3cc(CCCSC)nn3)CC2)nc(N2CCN(C(=O)CCCCCCCCCCNC(=O)[C@H](CCCCN)n3cc(C[C@@H](C)CC)nn3)CC2)n1	2.83	-183% (active)
Cc1ccc2c(c1)nnn2C1CCN(S(C)(=O)=O)CC1	0.904	9.55% (inactive)
CCc1cc(Cn2nc(-c3ccccc3)cc2C(=O)NCc2cccs2)on1	1.89	-88.9% (inactive)
COc1cc(NC(=O)NCC2CCN(Cc3ccccc3C)CC2)cc(OC)c1OC	2.9	-190% (active)
Cc1ccc(NC(=O)Cn2cnc(C(=O)Nc3ccc(C)c(C)c3)n2)cc1C	1.05	-4.9% (inactive)
Cc1ccc(S(=O)(=O)C2CCOC2=O)cc1 (centres undefined)	0.793	20.7% (inactive)
CCCc1c(NC(=O)Nc2ccc(F)cc2)cnn1-c1ccccc1	1.57	-57.2% (inactive)
O/N=C1/CC/C(=N\O)c2nn(-c3ccccc3)nc21	0.893	10.7% (inactive)
COCc1c(C)cc(C)c(/C=N/O)c1C	0.951	4.9% (inactive)
COc1ccc(-c2nnn(CC(=O)NC3CCCc4ccccc43)n2)cc1OC (centres undefined)	1.06	-5.8% (inactive)
COc1cccc(NC(=O)Nc2ccc3c(c2)CCC3)c1	2.9	-190% (active)
O=C(NCC(=O)N(c1ccccc1)C(C(=O)NC1CCCCC1)c1ccncc1)c1ccco1 (centres undefined)	1.01	-1.1% (inactive)
O=C(CCCOc1ccccc1)Nc1nncs1	1.02	-1.6% (inactive)
CCCN1Cc2cc(OC)ccc2-c2ccccc2S1(=O)=O	1.13	-13.1% (inactive)
COc1cc2sc(-c3ccccc3OC)c(-c3ccc(OCCN4CCOCC4)cc3)c2cc1OC	1	-0.3% (inactive)
C[C@@H]1CN([C@H](C)CO)C(=O)c2cc(NC(=O)Nc3cccc4ccccc34)ccc2O[C@H]1CN(C)Cc1ccc(C(F)(F)F)cc1	2.2	-120% (active)
COc1cccc(NC(=O)CCN2CCN(c3ccccc3F)CC2)c1	1.09	-8.65% (inactive)
Cn1c(C(=O)NCc2ccccc2)cc2oc3ccccc3c21	1.14	-14.4% (inactive)

SMILES	activation factor	activity change, negative = activation
COc1ccccc1-c1cc(C(F)(F)F)nc(N2CCCC2)n1	0.939	6.15% (inactive)
Cc1cc(C)cc(NC(=O)C2CCN(S(=O)(=O)c3ccc4c(c3)NC(=O)C(C)S4)CC2)c1 (centres undefined)	1.96	-96% (active)
Cc1ccc(CNC(=O)c2cc(-c3ccccc3)nn2Cc2cc(C)no2)cc1	2.26	-126% (active)
COc1ccc(C(=O)Nc2cccc(C(C)=O)c2)c(OC)c1OC	0.951	4.95% (inactive)
O=C(NCc1ccc2c(c1)CCO2)Nc1cccc(C(F)(F)F)c1	2.44	-144% (active)
COc1ccc(CN2CC[C@H]3C=CC[C@@H](C(=O)Nc4ccc(Cl)c(C(F)(F)F)c4)[C@H]3C2=O)cc1OC	2.85	-185% (active)
Cc1cc[n+](CCC(=O)O)c2ccccc12	0.901	9.85% (inactive)
O=C(O)CCSc1nc(C(F)(F)F)cc(=O)n1-c1ccccc1	1.01	-1% (inactive)
COC(=O)c1cn(CC(=O)NC2CCCCC2)c2ccccc12	1.04	-3.9% (inactive)
O=C(Nc1ccc(Cl)cc1)Nc1cc(S(=O)(=O)N2CCOCC2)ccc1N1CCCC1	2.15	-116% (active)
CC1=NN(/C(=N\c2nnc(C)s2)Nc2ccc(C(C)(C)C)cc2)[C@H](c2ccc(C)cc2)S1	0.976	2.45% (inactive)
CCCc1c(O)nc(SC2CC(=O)N(c3cc(OC)ccc3OC)C2=O)[nH]c1=O (centres undefined)	1.01	-0.65% (inactive)
OC(c1cccc(OCc2ccccc2)c1)c1nnc(-c2ccccc2)o1 (centres undefined)	1.03	-3.4% (inactive)
O=C(Nc1ccc(Cl)c(Cl)c1)Nc1cc(S(=O)(=O)N2CCOCC2)ccc1N1CCCC1	2.53	-153% (active)
COc1ccc(C2/C=C\CN(C(=O)c3ccccc3)CC(=O)N2Cc2cccc(F)c2)cc1 (centres undefined)	1.01	-1.35% (inactive)
O=C(Nc1ccc(Cl)cc1)N[C@@H]1c2c(ccc3ccccc23)OC[C@@H]1CO	4.85	-385% (active)
CCOC(=O)c1ccc(NC(=O)Nc2ccc(F)cc2)cc1	1.67	-66.6% (inactive)
Cn1c(Cn2cnc3ccccc32)nnc1SCC(=O)CC(=O)Nc1ccccc1	0.996	0.45% (inactive)
CCOc1ccccc1NC(=O)N1C2CCCC1CC(NC(=O)C1CC1)C2 (centres undefined)	1.05	-5.1% (inactive)
COc1cc2c(c(OC)c1OC)C(c1ccccc1C)CC(=O)O2 (centres undefined)	1.07	-6.55% (inactive)
FC(F)Oc1ccc(NC(=S)NC2CCCCCCC2)cc1	1.38	-38% (inactive)
